L3MBTL1 block: inhibitors of human L3MBTL1; AlphaScreen L3MBTL1–H3K9me1 peptide binding; Potency, µM (highest dose often 57.1 µM), actives largely listed as inhibitors; 230,000 tested, 0.66% active; note: nearly all actives have a fitted effect of over 60% in size
Target sequence (Q9Y468 whole entry, looked up): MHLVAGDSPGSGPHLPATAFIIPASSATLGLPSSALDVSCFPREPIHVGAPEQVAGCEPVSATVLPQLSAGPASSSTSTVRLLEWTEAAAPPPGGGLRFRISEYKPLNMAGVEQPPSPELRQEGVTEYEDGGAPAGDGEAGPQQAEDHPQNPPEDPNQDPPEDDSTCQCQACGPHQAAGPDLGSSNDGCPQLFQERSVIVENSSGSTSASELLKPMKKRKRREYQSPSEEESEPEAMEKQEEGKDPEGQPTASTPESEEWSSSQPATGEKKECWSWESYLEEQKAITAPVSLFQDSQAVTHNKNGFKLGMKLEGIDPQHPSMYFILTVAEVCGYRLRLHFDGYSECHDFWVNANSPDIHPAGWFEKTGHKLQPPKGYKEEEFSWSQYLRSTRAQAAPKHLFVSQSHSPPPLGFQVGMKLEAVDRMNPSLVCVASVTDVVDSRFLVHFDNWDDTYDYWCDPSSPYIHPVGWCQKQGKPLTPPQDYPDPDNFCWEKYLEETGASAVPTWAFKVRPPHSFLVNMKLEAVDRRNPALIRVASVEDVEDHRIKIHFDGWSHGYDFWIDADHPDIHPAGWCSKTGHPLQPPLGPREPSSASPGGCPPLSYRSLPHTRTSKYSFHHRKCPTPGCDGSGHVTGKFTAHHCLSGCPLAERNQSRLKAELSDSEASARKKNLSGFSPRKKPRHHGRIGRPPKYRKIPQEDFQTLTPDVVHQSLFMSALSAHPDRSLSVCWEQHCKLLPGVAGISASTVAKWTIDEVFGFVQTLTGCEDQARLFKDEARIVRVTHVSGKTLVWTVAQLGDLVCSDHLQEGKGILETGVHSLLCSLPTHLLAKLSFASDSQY
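AlphaScreen proximity signal between nickel-chelate acceptor and streptavidin donor beads (final 10 ug/mL) reports binding of 50 nM L3MBTL1 to 75 nM biotin-H3 K9me1 peptide; complex incubated with compounds 30 min at room temperature; cefsulodin titration as control.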
Sfp inh: inhibitors of Bacillus subtilis Sfp phosphopantetheinyl transferase | 310,000 tested, 3.5% active | Biochemical Sfp PPTase activity, qHTS | Potency, µM, actives largely listed as inhibitors;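 note: the enzyme is Sfp with the accession as filed and its product quenches rhodamine fluorescence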
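Fluorescence-quenching assay: 15 nM Sfp-PPTase preincubated 15 min at room temperature with compound, then 5 uM rhodamine-CoA and 12.5 uM BHQ-2-labelled YbbR peptide added. Fluorescence (ex 525/em 598 nm) read at start and after 30 min; difference gives rate.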
BAZ2B inh: BAZ2B (human) inhibition. Q9UIF8. AlphaScreen BAZ2B-H3K14Ac peptide displacement. Potency, µM (highest dose often 114 µM), actives largely listed as inhibitors. 360,000 tested, 4.4% active. AID 504333; note: nearly all actives have a fitted effect of over 60% in size
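Complex of BAZ2B and biotin-H3K14Ac (50 nM apiece) forms over 30 min at RT, then faces library compounds up to 110 uM for another 30 min; AlphaScreen beads added, 20 min dark incubation, luminescence read.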
G9a inh: blocks human histone lysine methyltransferase G9a; 350,000 tested, 8.8% active; Potency, µM (titrated, usually from 102 µM), actives largely listed as inhibitors; AID 504332; G9a H3K9 monomethylation, AlphaScreen, 2 h; Q96KQ7; note: nearly all actives have a fitted effect of over 75% in size
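G9a (20 nM) preincubated 15 min RT with compounds, then 500 nM biotinylated H3K9 peptide and 20 uM SAM added; 2 h RT reaction. Monomethyl-H3K9 product detected by AlphaScreen with anti-H3K9me1 antibody, streptavidin donor and anti-rabbit IgG acceptor beads.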
HP1b binding inh: inhibitors of HP1-beta chromodomain binding to methylated histone tails. Potency, µM (titrated, usually from 114 µM), most hits filed as inhibitors. AlphaScreen HP1-beta / biotin-H3K9me3 peptide binding. 390,000 tested, 0.56% active. P83916; note: nearly all actives have a fitted effect of over 70% in size
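Compound inhibition of the preformed complex between 50 nM HP1-beta and 50 nM biotinylated H3K9me3 peptide was read by AlphaScreen. Buffer was PBS pH 7.4 with 0.01% Tween-20. Incubations ran 30 min at room temperature, with 10 ug/mL donor/acceptor beads.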
JMJD2A Tudor: JMJD2A Tudor domain (human) inhibition. O75164. AlphaScreen JMJD2A-Tudor / H3K4me3 peptide binding. Potency, µM (series often up to 114 µM), usual class: inhibitors. 390,000 tested, 4.4% active; note: nearly all actives have a fitted effect of over 50% in size
Numbers stand for hits; 0 = inactive; ? = inconclusive; - = not tested or not shown; [ ] = dose if it differs, or a comment. Most compounds without a hit are left out; they make up all but 12% or so of the library. Calls come from the whole dose curve; as a rule, active = well fitted curve in the direction sought with a large enough effect; inconclusive = small, poorly fitted or top-dose-only effect, or another doubt; inactive = no such curve, though single readings can be large; an effect the other way counts as inactive or inconclusive.

SMILES | L3MBTL1 block | Sfp inh | BAZ2B inh | G9a inh | HP1b binding inh | JMJD2A Tudor
O=C(O)c1ccc(OCCOc2ccccc2)cc1 | 0 | 0 | 0 | 0 | 0 | 0
COc1ccc(-c2nc3ccccc3c(=O)n2Cc2ccccc2)cc1CNc1ccc(NC(C)=O)cc1 | - | - | - | - | - | 50µM
COCCN1CN(S(=O)(=O)c2cccc(Cl)c2)c2nc3ccccc3nc21 | - | 0 | 0 | 45µM | 0 | 0
Cc1cc(Cl)ccc1OCC(=O)N[C@@H](Cc1ccccc1)c1nc2ccccc2[nH]1 | 0 | 0 | 56µM | ? | 0 | 0
CC(C)CC(NC(N)=O)C(=O)OCC(=O)Nc1ccc(OC(F)F)cc1 (stereo unspecified) | 0 | 0 | 0 | 0 | 0 | 40µM
COc1ccc(SCC(c2ccccc2)N2CCN(CC(C)C)CCC2=O)cc1 (stereo unspecified) | - | 0 | - | - | 0 | 0
CCOC(=O)CNC(=O)CN1CCCN(S(=O)(=O)c2ccc(Br)s2)CC1 | 0 | 0 | 0 | 50.1µM | 0 | 0
COc1ccccc1OCCn1c(COc2cc(C)ccc2C)nc2ccccc21 | - | - | 0 | ? | 0 | 0
COc1ccc(-c2cc(C(F)(F)F)c(C#N)c(SCC(=O)Nc3ccc(F)cc3)n2)cc1 | - | - | 0 | 0 | 0 | 0
COc1ccc(C2CC(c3ccccc3)Oc3c(C)ccc(C)c32)cc1 (stereo unspecified) | - | 0 | - | - | 0 | 0
CC(C)c1ccc2c(c1)CC[C@@H]1[C@@](C)(CN)CCC[C@]21C | - | 0 | - | - | - | -
COC(=O)c1ccc(/C=C/c2ccc3cccc(OC)c3n2)cc1 | 0 | 45µM | 0 | 0 | 0 | 0
Nc1nc(SCc2nnc(SCC(=O)O)n2-c2ccccc2)nc2sc3c(c12)CCCC3 | - | 0 | 0 | 79µM | 0 | 0
CCN(c1ccccc1)S(=O)(=O)c1ccc(Cl)c(NC(=O)COC(=O)c2cc(O)c3ccccc3c2O)c1 | - | 44.7µM | 50.1µM | ? | - | -
CN1CCc2c(n(CC(O)CN3C(=O)c4ccccc4S3(=O)=O)c3ccccc23)C1=O (stereo unspecified) | 0 | 0 | 0 | 0 | 0 | 0
C/C(=N\Nc1ccc(F)cc1F)c1ccc(Br)s1 | 0 | 0 | 0 | 8.9µM | ? | 0
O=C(O)c1ccc(N=Cc2c(O)ccc3ccccc23)cc1 | 0 | 0 | 0 | 1.1µM | 0 | ?
COc1cc(C(=O)NCCSc2c(C)[nH]c3ccccc23)cc(OC)c1OC | - | - | 0 | 0 | 0 | ?
C=CCc1cc(Cl)ccc1OCCn1ccnc1 | 0 | 0 | 50µM | 7.1µM | ? | 20µM
Cc1cc(=O)n(Cc2ccccc2)c2ccccc12 | - | 0 | ? | 0 | 0 | 0
CC(C)Oc1ccc(Cn2c(-c3ccco3)n[nH]c2=S)cc1 | 0 | ? | 0 | 0.71µM | 0 | 40µM
Cc1ccccc1NC(=O)c1c(F)c(F)c(F)c(F)c1F | 0 | 0 | 0 | 0[12.7 µM] | 0 | 0
CN(C)CCCNC(=O)/C(=N\O)c1ccccc1 | - | 0 | 0 | 56µM | 0 | 0
O=C1CN(c2nc3ccccc3n3cnnc23)CC(=O)N1CCc1ccccc1 | 0 | 0 | 0 | 79µM | 0 | 0
COC(=O)c1sccc1NC(=S)N1CCCCC1 | - | 0 | 0 | 0[12.7 µM] | 0 | 0
SMILES | L3MBTL1 block | Sfp inh | BAZ2B inh | G9a inh | HP1b binding inh | JMJD2A Tudor
CC(=O)N1CCN(c2ccc(NS(=O)(=O)c3ccc(C)cc3)cc2)CC1 | - | 0 | 0 | 44.7µM | 0 | 0
CCOC(=O)c1c(C)oc2ccc(O)c(CN3CCCCC3)c12 | 0 | 0 | 0 | 0[12.7 µM] | 0 | 0
Cc1cccc(NC(=O)CNC(=O)c2cc(C3CC3)nn2-c2ccccc2)c1C | 0 | - | 0 | 50.1µM | 0 | 0
O=C(Nc1ccc[n+](CC(=O)c2cccc3ccccc23)c1)c1ccccc1 | 0 | 56µM | 0 | 40µM | 0 | 0
Cc1nc2c(cc1C(=O)N/N=C/c1ccc(O)c(O)c1)c(=O)n(C)c(=O)n2C | 0 | 0 | 0 | ? | 0 | 35µM
C=CC[C@@H]1C=C[C@H](O/N=C(\C)CCN2CCc3nc(-c4ccccc4)c(-c4ccccc4)cc3C2)[C@H](CO)O1 | - | 0 | - | - | - | -
COc1cc(C(=O)NC(=S)Nc2ccc([N+](=O)[O-])cc2C)cc(OC)c1OC | 0 | ? | 0 | 0 | 0 | ?
CCC(=O)N1CCc2cc(S(=O)(=O)NC(C(=O)NCCc3ccc(OC)c(OC)c3)C(C)C)ccc21 (stereo unspecified) | - | - | - | 0 | 0 | 0
Cc1cc(C)c2c(N)c(C(=O)NN)sc2n1 | 0 | 0 | 0 | 0 | 0 | 0[11.4 µM]
O=c1cc(-c2ccc(O)c(O)c2)oc2ccc3ccccc3c12 | 0 | - | ? | 56.2µM | 0 | 0

Screening data deposited in PubChem by National Center for Advancing Translational Sciences (NCATS).
